Compound activity as filed in PubChem.
D2 antagonist – antagonists of human D2 dopamine receptor | HEK293 TREx D2 cells, calcium flux, dopamine EC80 | inhibition, % at 10 µM | 340,000 tested, 2% active; in the data active = inhibition above about 30%; inactive = below that, where a call was filed
Target sequence (P14416 whole entry, looked up): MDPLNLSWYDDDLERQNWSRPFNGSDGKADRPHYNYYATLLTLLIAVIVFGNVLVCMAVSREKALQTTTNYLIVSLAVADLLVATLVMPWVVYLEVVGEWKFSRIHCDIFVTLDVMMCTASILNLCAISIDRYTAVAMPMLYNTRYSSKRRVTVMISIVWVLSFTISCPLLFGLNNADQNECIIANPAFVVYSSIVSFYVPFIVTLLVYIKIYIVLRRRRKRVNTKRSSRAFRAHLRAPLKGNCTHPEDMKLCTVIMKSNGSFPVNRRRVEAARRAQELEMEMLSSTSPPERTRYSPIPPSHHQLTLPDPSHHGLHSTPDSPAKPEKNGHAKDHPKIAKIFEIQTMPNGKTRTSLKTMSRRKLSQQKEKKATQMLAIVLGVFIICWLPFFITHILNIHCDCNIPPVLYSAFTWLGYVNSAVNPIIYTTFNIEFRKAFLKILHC
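In this primary screen, negative modulation is detected by tracking calcium flux after an EC80 dopamine challenge in inducible HEK293 T-REx D2 cells preexposed to test compound for 180 s.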
D2 PAM-1 – positive allosteric modulators of human D2 dopamine receptor; P14416; DiscoveRx D2 beta-arrestin cells, luminescence, 90 min; 100% = 57 uM dopamine signal; potentiation, % (concentration not given with the values); 360,000 tested, 0.23% active; in the data active = potentiation above about 50%
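PathHunter beta-arrestin assay in DiscoveRx D2 cells. Compounds were added with an EC20 of dopamine (50 nM final) for 90 min at 37 deg C. Luminescence was read 1 h after detection reagent, with 57 uM dopamine as the EC100 control.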
D2 ag-1 – activates the human D2 dopamine receptor; P14416; DiscoveRx PathHunter D2 beta-arrestin, luminescence, 90 min; 100% = 57 uM dopamine signal; activation, % (concentration not given with the values); 360,000 tested, 0.084% active; AID 624465; in the data active = activation above about 40%
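DiscoveRx PathHunter D2 beta-arrestin cells (2,100/well) attached overnight, then compound-stimulated 90 min at 37 C in HBSS/10 mM HEPES/0.1% Tween-20 buffer; beta-galactosidase complementation read by luminescence after 1 h at ambient temperature. Dopamine 57 uM final (EC100) as control.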
D2 ag-2 – agonists of human D2 dopamine receptor; activation, % at 2 µM; P14416; HEK293 T-REx D2 cells, calcium flux agonist mode; AID 485358; 340,000 tested, 0.53% active;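 active = activation over 3 SD above normal in the single-dose calcium agonist read, cut at about 30% in these data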
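HEK293 Trex D2 cells, tetracycline-induced, o/n 30 C 5% CO2; no-wash Ca dye, RT 30–90 min; 10-cycle baseline, 23 nl cpd added, kinetic Ca read 180 s; agonist hits = positive Ca response.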
D2 PAM-2 – positive allosteric modulators of human D2 dopamine receptor; potentiation, % at 10 µM; P14416; AID 485347; 340,000 tested, 0.34% active; HEK293 T-REx D2, calcium flux, EC20 dopamine potentiation;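 active = potentiation over 3 SD above the plate norm, cut at about 30% in these data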
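Tetracycline-induced HEK293 T-REx cells force-coupled to calcium signalling expressed D2; compounds were pin-added after a 10 s baseline, read kinetically 180 s, then an EC20 dopamine challenge followed with a further 180 s calcium read.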
A number is an active result; i = inactive; ? = inconclusive; nt = no result given; ! = a repeat was not active. Only some compounds are listed: those with a hit (about 2.4% of all), similar ones and a draw of the others.

SMILES | D2 antagonist | D2 PAM-1 | D2 ag-1 | D2 ag-2 | D2 PAM-2
c1ccc2c(c1)CCc1c-2nc2ccccc2c1N1CCOCC1 | 37 | i | i | i | i
O=C(CN(C(=O)c1csnn1)c1cccc(F)c1)NCc1ccc2c(c1)OCO2 | 42 | i | i | i | i
COc1ccc(CCC(=O)Nc2ccc(C)c(S(=O)(=O)N(C)C)c2)cc1OC | i | i | i | i | i
CCN(CC)S(=O)(=O)c1ccc(C(=O)N2CCN(CCN3C(=O)c4cccc5cccc(c45)C3=O)CC2)cc1 | i | nt | nt | i | i
CCc1ccc(CN(C(=O)Nc2cccc(Cl)c2)c2ccccn2)cc1 | nt | nt | nt | i | i
Oc1ccc(NCc2ccccc2OCc2ccccc2)cc1 | i | 96.8 | ? | i | i
Cn1c(=O)c2c(ncn2CC(=O)N2CCCc3ccccc32)n(C)c1=O | i | i | i | i | i
CCC(C)NS(=O)(=O)c1ccc(OCC(=O)NCC2CCCO2)cc1 (stereo not given) | i | i | i | i | 34.1
CCOC(=O)c1c(S(=O)(=O)N2CCCC(C(=O)NCc3ccccc3OC)C2)c(C)n(C)c1C (stereo not given) | nt | nt | nt | i | i
COc1ccc(OC)c(S(=O)(=O)N2c3ccccc3CC2C)c1 (stereo not given) | 33 | i | i | i | i
O=C(OCCN1C(=O)c2cccc3c(N4CCOCC4)ccc(c23)C1=O)c1ccc(Cl)cc1Cl | i | i | i | 36.4 | i
Cc1cc(C(N)=O)c2cc(Br)ccc2n1 | i | i | i | i | 39
COCC(C)NC(=O)CCS(=O)(=O)c1nc(-c2ccc(OC)cc2)cc(C(F)(F)F)n1 (stereo not given) | i | i | i | i | 39.2
CCN(c1ccc(C)cc1C)S(=O)(=O)c1nnc(NC(=O)c2ccccc2OC)s1 | nt | nt | nt | i | i
Cc1ccc(N2CCN(CC(O)COc3cccc4ccccc34)CC2)cc1 (stereo not given) | i | i | i | i | i
CC1CCCC(NC(=O)c2cn(C)c3ccc(S(=O)(=O)N4CCCC4)cc3c2=O)C1C (stereo not given) | 31 | nt | nt | i | i
O=C(NNC(=O)c1ccc(F)cc1F)c1ccc2c(c1)OCO2 | 37 | i | i | i | i
Cc1ccc(C(=O)COC(=O)C2CC(=O)N(c3nc(-c4ccccc4)cs3)C2)cc1 (stereo not given) | 34.1 | i | i | i | i
Cc1cc2nc3c(=O)n(CCc4ccccc4)c(=O)[nH]c3nc2cc1N | i | i | i | 95 | i
O=C(NC(=O)N1CCN(c2cccc(Cl)c2)CC1)c1ccc(Cl)cc1 | 57 | i | i | i | i
COc1ccc2noc3c2c1C(=O)c1ccccc1-3 | nt | i | i | nt | nt
CCOC(=O)/C(=C/C=C1\Sc2cc(OCC)c(OCC)cc2N1CC)C(C)=O | 72 | i | i | 88 | i
COc1ccc(C(CNC(=O)c2ccc(C)c(S(=O)(=O)Nc3ccccc3OC)c2)N2CCCC2)cc1 (stereo not given) | 49 | i | i | i | i
O=C(CCCCn1c(=O)c2ccccc2n(CC(=O)Nc2ccccc2)c1=O)NCc1ccccc1Cl | nt | nt | nt | i | i
O=C(OCc1nnc(-c2ccc([N+](=O)[O-])cc2)o1)C1CCN(C(=O)c2ccc(Cl)cc2)CC1 | i | i | i | i | i
SMILES | D2 antagonist | D2 PAM-1 | D2 ag-1 | D2 ag-2 | D2 PAM-2
CCOc1ccccc1CN1CCc2nc(Nc3ccc4c(c3)OCCO4)ncc2C1 | nt | nt | nt | i | i
CC(C)c1ccc(OCC(O)CN2CCN(c3ccc(F)cc3)CC2)cc1 (stereo not given) | nt | nt | nt | i | i
Cc1cccc(NC(=O)NC(C)C(c2cccs2)N2CCOCC2)c1 (stereo not given) | 30 | i | i | i | i
COc1ccc(Nc2cc(C(=O)NCCc3ccc(C)cc3)c3ccccc3n2)c(OC)c1 | nt | nt | nt | i | i
CCOc1ccc(N(CC(=O)NCCOc2ccc(C)cc2)S(=O)(=O)c2ccccc2)cc1 | i | i | i | i | i
CCOc1ccc(CCNC(=O)c2sc3nc4n(c(=O)c3c2C)CCCC4)cc1OCC | nt | nt | nt | i | i
COc1ccc(CNC(=O)CCC2N=C3c4ccccc4N=C(SCc4ccc(F)cc4)N3C2=O)cc1 (stereo not given) | nt | nt | nt | i | i
CC(C)CCNC(=O)C(=O)Nc1c2c(nn1-c1ccc(Cl)cc1)CSC2 | nt | nt | nt | nt | i
COc1ccccc1N1CCN(CC(O)COCc2cccs2)CC1 (stereo not given) | 81 | i | i | i | i
Cc1ccc2nc(NC(=O)C3CCN(S(=O)(=O)c4cc([N+](=O)[O-])ccc4Cl)CC3)sc2c1 | i | 58.8 | ? | i | i
CCN(CC)c1ccc(-c2nc(-c3ccco3)no2)cc1[N+](=O)[O-] | nt | nt | nt | i | i
Cc1ccc(OCC(O)CN2CCN(CCO)CC2)c(C)c1 (stereo not given) | i | i | i | i | i
NC(=O)NNC1=Nc2cccc3cccc1c23 | i | i | i | i | i
CC1CCCCN1C(=O)C12CCC(C)(/C(=N/O)C1)C2(C)C (stereo not given) | 35 | i | i | i | i
CCCCCn1c(NCc2ccco2)nc2ccccc21 | 34 | i | i | i | i
CC(=O)Nc1cc(C(=O)NCc2ccccc2)ccc1Sc1ccc(C)cc1 | nt | nt | nt | nt | i
O=C(Cn1nc(C(F)(F)F)c2c1CCCC2)Nc1ccc(F)c(Cl)c1 | nt | nt | nt | i | i
Cc1ccc(C)c(OCCC(=O)NNC(=O)c2ccccc2)c1 | i | i | i | i | i
COc1ccc(OC)c(C(=O)NC(CC(N)=O)c2ccc(N3CCN(c4ccccc4)CC3)c([N+](=O)[O-])c2)c1 (stereo not given) | i | i | i | i | i
CC1(c2ccccc2Cl)NC(=O)N(CC(=O)Nc2ccc(N3CCOCC3)cc2)C1=O (stereo not given) | nt | i | i | nt | nt
COc1ccc(OC)c(/C=C/C(=O)Nc2ccc3c(c2)CCC3)c1 | 49 | i | i | i | i
CCCn1c2ccccc2c2cnn(CC(=O)N(Cc3ccccc3)C(C)C)c(=O)c21 | nt | nt | nt | i | i
CC(C)OCCCNC(=O)c1ccc2c(c1)NC(=O)c1ccccc1S2 | i | i | i | i | 36.6!
CCOc1ccc(CCNc2ncnc3onc(-c4ccc(Cl)cc4)c23)cc1 | nt | nt | nt | i | nt
Cc1ccc(-n2ncc3c(NC4CCCCC4)ncnc32)cc1 | nt | nt | nt | i | i
COc1ccc2c3c(cccc13)N(C)N=C2C | i | 56 | i | i | i
COc1ccccc1N1CCN(C(=O)c2c(C)oc3ncn(CC(C)C)c(=O)c23)CC1 | nt | nt | nt | i | i
FC(F)(F)c1nnc2ccc(NCc3ccccc3)nn12 | 79.7 | i | i | i | i
Cc1ccc(-c2nc3n(n2)C(c2ccccc2Cl)C=C(c2ccc(Cl)cc2)N3)cc1 (stereo not given) | nt | nt | nt | i | i
CCOC(=O)c1cc(-c2ccc(OC)c(S(=O)(=O)N3CCN(c4ccccc4)CC3)c2)on1 | nt | nt | nt | i | i
